# Bioassay records deposited in PubChem BioAssay by National Center for Advancing Translational Sciences (NCATS).
# The list is not random: actives were taken first. Their share in the collection is about 14%.
# HADH2 inhib: inhibitors of human HADH2 dehydrogenase; AID 886; Potency, µM (doses to about 57.1 µM), without a hit: at the top dose activity change, negative = inhibition, hits mostly inhibitors; 73,000 compounds, 3.4% hits; Q99714; recombinant HADH2, NADH fluorescence, beta-hydroxybutyryl-CoA; also: potency is read from the fitted curve at half-maximal effect; % is scaled to controls: 0 for no effect and ±100 for the full control effect; nearly all actives have a fitted effect of over 60% in size
# Target sequence (Q99714 whole entry, looked up, one chain of several): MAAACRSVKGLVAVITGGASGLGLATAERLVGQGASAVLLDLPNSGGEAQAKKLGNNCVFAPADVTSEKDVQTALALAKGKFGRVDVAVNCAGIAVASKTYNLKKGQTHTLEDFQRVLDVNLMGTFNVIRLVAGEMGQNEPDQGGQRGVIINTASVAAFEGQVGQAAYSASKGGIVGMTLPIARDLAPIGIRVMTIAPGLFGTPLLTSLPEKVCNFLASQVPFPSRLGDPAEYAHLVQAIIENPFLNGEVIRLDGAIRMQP
#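 20 nM HADH2 + cpd, 15 min RT; add 1 mM NAD+/90 uM beta-hydroxybutyryl-CoA; kinetic fluorescence 360/450 nm, 4 min. Tris-HCl pH 9.0, 0.01% Tween-20.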
# AID923: qHTS Assay for Allosteric/Competitive Inhibitors of Caspase-1: Spectroscopic Profiling in AFC Spectral Region; compound fluorescence, AFC spectral region (405/520 nm); Potency, µM (top dose mostly 57.5 µM), for inactives: at the highest dose fluorescence increase, hits mostly activators; 75,000 compounds, 1.1% hits; also: potency is read from the fitted curve at half-maximal effect; 0% is about no effect
#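 Baseline compound fluorescence (AFC region, 405 nm ex/520 nm em) taken from the intercept of kinetic reads with 50 nM caspase-1 and 5 uM Ac-WEHD-AFC; normalized to an on-plate AFC standard curve; compounds titrated up to 57 uM.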
# A350 autofl: A350 region autofluorescence; max dye-equivalent concentration, M; 59,000 compounds, 11% hits; Compound autofluorescence, 340/450 nm, Alexa 350 dye-equivalents; stronger effect = higher value; AID 590; in the data active = max dye-equivalent concentration above about 10 nM; inconclusive = mostly about 1.1 nM to 9.6 nM
# CRE Fsk mod: alters forskolin-stimulated CRE reporter signaling in CHO cells | CHO CRE-bla reporter (cAMP response element driving beta-lactamase), forskolin EC10, beta-lactamase ratio | Potency, µM (titrated, usually from 38.2 µM), inactives show top-dose activity change, negative = inhibition, actives largely listed as activators | 71,000 compounds, 2.5% hits | AID 662; active = well fitted activation curve with a large enough effect in the signal ratio, with a control signal flat, not every such curve was filed as active; inconclusive = small, poorly fitted or top-dose-only effect, or effect the other way, or a change in a side signal; the % refers to the signal ratio; also: potency is read from the fitted curve at half-maximal effect; % of control where 0% means no effect
#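 Cells were plated overnight at 37 °C, exposed to compound titrations plus EC10 NKH 477 for 3 h, then given CCF4 dye for 2 h at room temperature. Blue/green (460/530 nm) ratio was converted to %Activity and AC50 values calculated.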
# 4-MU autofl: compounds fluorescent in 4-MU spectral region; max dye-equivalent concentration, M; compound autofluorescence, 340/450 nm, 4-MU equivalents; stronger effect = higher value; 59,000 compounds, 11% hits; in the data active = max dye-equivalent concentration above about 10 nM; inconclusive = mostly about 1.1 nM to 9.6 nM
#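 Compounds in 100 mM Tris, pH 8.0, incubated 15 min at room temperature, then fluorescence read at 340 nm excitation/450 nm emission. Signal converted to 4-MU dye-equivalent concentration using an on-plate six-point 4-MU standard curve.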
# HSD17B inh: blocks hydroxysteroid 17-beta dehydrogenase activity; Q99714; recombinant HSD17B10, NADH fluorescence kinetic; Potency, µM (doses to about 57.1 µM), for the others: at the highest dose activity change, negative = inhibition, usual class: inhibitors; 75,000 compounds, 7.6% hits; AID 893;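 also: the protocol describes HADH2 (HSD17B10) and not the HSD17B4 of the title; potency is read from the fitted curve at half-maximal effect; % is scaled to controls: 0 for no effect and ±100 for the full control effect; nearly all actives have a fitted effect of over 70% in size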
#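 Enzyme plus compound, 15 min room temperature; substrate mix added (NAD+ 1 mM, beta-hydroxybutyryl-CoA 90 uM final); plates read kinetically for NADH fluorescence. HADH2 was His-tagged, E. coli-derived, 20 nM.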
# Starred values were filed as active, the others as inactive; i = inactive; ? = inconclusive; nt = not tested or not shown; [ ] = remark or other dose. Unless noted, calls follow the shape of the dose curve; as a rule, active = well fitted curve in the direction sought with a large enough effect; inconclusive = small, poorly fitted or top-dose-only effect, or another doubt; inactive = no such curve, though single readings can be large; an effect the other way counts as inactive or inconclusive.
SMILES,HADH2 inhib,AID923,A350 autofl,CRE Fsk mod,4-MU autofl,HSD17B inh
CCOc1ccc(CNc2ccc3c(c2)nc(C)n3C)cc1,-3%,2%,i,-3%,i,32µM*
Cn1c(SC/C=C/c2ccccc2)nnc1-c1cnccn1,8%,-1%,i,25%,i,11%
COCCN(C(=O)c1csnn1)C(C(=O)NC(C)(C)C)c1cccc(OC)c1 (stereo unspecified),10%,0%,i,0%,i,6%
CCc1c2c(nc3ccc(OC)cc13)COC2,19%,-3%,nt,?,nt,32µM*
O=C(Nc1ccccc1)N1CC2(CCN(C(=O)c3ccco3)CC2)C1,-5%,4%,i,2%,i,-4%
CCc1c(C)c2ccc(OCC(=O)N(C)C)c(C)c2oc1=O,25µM*,-2%,1.2e-08M*,6.3µM*,1.2e-08M*,32µM*
CC1=C(C(=O)OC(C)C)C(c2cccs2)N2C(=O)C(C)SC2=N1 (stereo unspecified),-4%,1%,i,15%,i,3%
COc1ccc(N(C)S(=O)(=O)c2cccc(C(=O)NC3=NCCS3)c2)cc1,-7%,0%,i,-1%,i,-1%
c1coc(C2Nc3cccc4cccc(c34)N2)c1,7.9µM*,6%,?,8%,?,2µM*
CC(CC(=O)O)(CC(=O)O)C(=O)O,11%[11.4 µM],1%[11.5 µM],i,4%[7.6 µM],i,2%[11.4 µM]
COc1ccc(CNC(=O)C2CC(=O)N(c3ccc(OCC(=O)N4C(C)CCCC4C)cc3)C2)cc1 (stereo unspecified),5%,0%,i,-8%,i,3%
Cc1[nH]nc2c1C(c1ccccc1)C1=C(CC(C)(C)CC1=O)N2 (stereo unspecified),?,-1%,1.5e-07M*,?,1.6e-07M*,25µM*
CC(C(=O)NC1CCCC1)N(C(=O)c1snc(C(N)=O)c1N)c1ccc2c(c1)OCCO2 (stereo unspecified),19%,1%,2.4e-08M*,-15%,1.7e-08M*,12%
COc1ccc(OC)c(NC(=O)C2=C(C)Nc3ncnn3C2c2cccs2)c1 (stereo unspecified),-2%,-1%,1.6e-07M*,23%,1.2e-07M*,-6%
COc1ccc2c(C)cc(=O)oc2c1C,25µM*,0%,nt,?,nt,25µM*
CC1=C(C)C(=O)NC(Nc2nc(C)c3cc(C)cc(C)c3n2)N1 (stereo unspecified),46%,2%,i,0.79µM*,i,8%
C=C1CCC(C2CC(=O)OC2=O)C(=O)CCC2C1CC2(C)C (stereo unspecified),nt,-1%,nt,nt,nt,-19%
C=C1c2cc(OC)ccc2NC(=O)N1CC,nt,nt,1.2e-07M*,nt,1e-07M*,nt
COC(=O)c1cc(N2C(=O)C3C(C2=O)C2(C)C=CC3(C)O2)ccc1Cl (stereo unspecified),?,-1%,nt,?,nt,?
CCCCCCOC(=O)C(C#N)c1nc2ccccc2nc1N1CCN(C)CC1 (stereo unspecified),-22%,14%,2.1e-08M*,?,1.9e-08M*,-6%
CCCCC(=O)Nc1ccc2oc(-c3cccnc3)nc2c1,12%,1%,2.4e-08M*,?,2e-08M*,25µM*
O=C(Cc1nc2ccccc2s1)c1ccc(O)cc1O,?,16%,?,?,?,25µM*
CCC(C)Sc1nc2c(c(=O)[nH]c(=O)n2C)n1Cc1ccccc1Cl (stereo unspecified),2%,-2%,nt,5µM*,nt,0%
CCOC(=O)[C@H](CCc1ccccc1)N[C@@H](C)C(=O)N1[C@H](C(=O)O)C[C@H]2CCCC[C@@H]21,nt,-1%,nt,nt,nt,20%
CSC1=C(C#N)C(CC(C)C)C2=C(CCCC2=O)N1 (stereo unspecified),8%,1%,i,-3%,i,?
SMILES,HADH2 inhib,AID923,A350 autofl,CRE Fsk mod,4-MU autofl,HSD17B inh
CC1Cc2ccccc2N1NC(=O)c1ccc(Cl)c(S(N)(=O)=O)c1 (stereo unspecified),nt,0%,i,nt,i,6%
CCCCCn1c2nc3ccccc3nc2c2c(=O)n(CC(C)C)cnc21,nt,nt,1.2e-08M*,nt,1.3e-08M*,nt
CC1CCCCN1c1nc(-c2ccncc2)nc2ccccc12 (stereo unspecified),-5%,-2%,i,7.9µM*,i,-13%
COCCCn1cnc2c(c1=O)c1nc3ccccc3nc1n2-c1ccc(C)cc1,49%,1%,2.6e-07M*,18%,1.8e-07M*,9%
Cc1noc(C)c1C(=O)N1CCC2(CCN(C(=O)NC(C)C)CC2)CC1,7%,2%,i,0%,i,2%
CC(C)C[C@@H](CC(=O)N[C@@H](CCC(=O)O)CC(=O)O)NC(=O)[C@@H]1CNCC[C@H]1NC(=O)C[C@H](CCCN)NC(=O)C[C@H](CO)NC(=O)[C@@H]1CCCC[C@H]1N,-19%,nt,nt,-12%,nt,nt
C[C@@H](CCCCC(=O)Nc1ccc(C(F)(F)F)cc1)NCCc1cnc[nH]1,-2%,0%,nt,-18%,nt,-12%
Cn1c(=O)[nH]c(=O)c2c1nc(Br)n2CCCSc1nc2ccccc2o1,?,5%,i,10µM*,i,-5%
CN1CCN(c2ncnc3ccc(-c4cccc(C#N)c4)cc23)CC1,7%,0%,i,?,i,11%
O=C1[C@H]2[C@H]3[C@H](O)[C@H](O)C/C(=N/OCc4ccccc4)[C@H]3CC[C@@H]2C(=O)N1C1CCCCC1,3%[11.4 µM],2%[11.5 µM],nt,nt,nt,5%[11.4 µM]
O=c1c(-c2nc3ccccc3o2)c2oc3ccccc3n2c2ccccc12,44%,-2%,1.6e-07M*,4µM*,1.3e-07M*,4µM*
CCOC(=O)c1cccc(NC(=O)Cn2c(CC(=O)NC)nc3ccccc32)c1,18%,1%,?,8%,?,-12%
CCOC(=O)COc1ccc(S(=O)(=O)N2CCN(C(=O)OCC)CC2)cc1,14%,2%,i,-1%,i,-3%
COc1ncnc2c1oc1nc(C(C)C)c3c(c12)CC(C)(C)OC3,-5%,0%,?,?,i,6%
CSC1=C(C#N)C(c2ccccc2Cl)C2=C(CCCC2=O)N1 (stereo unspecified),1%,5%,3.3e-08M*,-4%,3.2e-08M*,-12%
c1ccc(C2[C@H]3CN(CC4CCCCC4)[C@H](c4ccccc4)C34CC2(c2cccnc2)C4)cc1 (stereo partly specified),nt,0%,nt,nt,nt,-7%
O=c1nc2n(c3c1oc1ccccc13)Cc1ccccc1-2,?,1%,i,?,i,4µM*
CN(C)C=Nc1ncc2c3ccccc3n(CCN(C)C)c2c1C#N,-19%,1%,1.1e-07M*,0%,9.1e-08M*,?
Cc1cnc(CNc2cc(-c3ccccc3CN(C)C)ncn2)cn1,?,1%,i,-4%,i,?
Cn1ncc(Cl)c1C(=O)Nc1cccnc1,-1%,-1%,i,-5%,i,-7%
CCc1cc(=O)oc2cc(C)cc(OCc3nn[nH]n3)c12,32µM*,-2%,5.7e-08M*,?,4.3e-08M*,25µM*
